Giardia FBPA inh-1: Giardia lamblia aldolase inhibition; A8B2U2; purified Giardia FBPA; Potency, µM (titrated, usually from 59.6 µM), inactives show top-dose activity, negative = inhibition, actives largely listed as inhibitors; 290,000 tested, 0.71% active; further: nearly all actives have a fitted effect of over 55% in size
Target sequence (A8B2U2 whole entry, looked up): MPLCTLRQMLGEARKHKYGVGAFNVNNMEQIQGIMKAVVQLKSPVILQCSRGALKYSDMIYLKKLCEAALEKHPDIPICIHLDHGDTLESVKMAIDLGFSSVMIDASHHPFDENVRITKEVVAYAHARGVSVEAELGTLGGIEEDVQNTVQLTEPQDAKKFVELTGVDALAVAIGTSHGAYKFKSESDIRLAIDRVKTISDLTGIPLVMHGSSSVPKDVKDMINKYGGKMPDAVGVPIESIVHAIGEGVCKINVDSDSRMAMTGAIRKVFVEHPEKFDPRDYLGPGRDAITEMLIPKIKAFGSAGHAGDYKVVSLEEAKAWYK
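40 nM FBPA preincubated 10 min at RT with compound (up to 57.5 uM final), then substrate plus GAPDH/TPI/NAD/arsenate coupling and diaphorase/resazurin added. Fluorescence read after 20 min at RT, 525/598 nm.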
AmpC inh detg: inhibitors of E. coli AmpC beta-lactamase with detergent; P00811; AmpC hydrolysis of nitrocefin, absorbance 480 nm, 0.01% Triton; Potency, µM (highest dose often 114 µM), without a hit: top-dose activity change, negative = inhibition, actives largely listed as inhibitors; 370,000 tested, 0.041% active; AID 485294;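 further: 0% = no-compound wells and -100% = no-enzyme wells; nearly all actives have a fitted effect of over 25% in size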
Target sequence (P00811 whole entry, looked up): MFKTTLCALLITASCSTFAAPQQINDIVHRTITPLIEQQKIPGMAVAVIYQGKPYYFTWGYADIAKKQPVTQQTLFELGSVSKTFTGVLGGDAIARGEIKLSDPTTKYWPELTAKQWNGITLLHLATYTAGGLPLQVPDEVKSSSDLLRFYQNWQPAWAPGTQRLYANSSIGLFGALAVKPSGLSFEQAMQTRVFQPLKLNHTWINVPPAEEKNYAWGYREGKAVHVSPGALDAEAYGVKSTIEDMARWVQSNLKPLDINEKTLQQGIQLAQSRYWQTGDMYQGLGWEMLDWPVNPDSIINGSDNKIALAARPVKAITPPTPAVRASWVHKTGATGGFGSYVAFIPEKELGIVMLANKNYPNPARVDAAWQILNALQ
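AmpC (5.3 nM in the dispensed reagent) in 20 mM phosphate pH 7.0 with 0.01% (detergent screen) or 0.0001% Triton X-100 was preincubated with compounds for 15 min at room temperature. Nitrocefin was then added from an 800 uM solution, and hydrolysis was followed at 480 nm.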
AmpC inh no detg: inhibitors of E. coli AmpC beta-lactamase without detergent; AmpC nitrocefin hydrolysis, absorbance 480 nm, 0.0001% Triton; Potency, µM (top dose mostly 57.1 µM), without a hit: at the top dose activity change, negative = inhibition, actives largely listed as inhibitors; 330,000 tested, 0.52% active; P00811;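 further: plate controls were no compound for no effect and no enzyme for full effect; nearly all actives have a fitted effect of over 20% in size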
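20 mM phosphate pH 7.0 + 0.01% (detergent screen) or 0.0001% Triton X-100; 5.3 nM AmpC reagent; cpd preinc 15 min RT; nitrocefin (800 uM stock) to start; A480 q20 s × 4 min; Activity was normalised to no-enzyme and no-compound control wells.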
Sm TGR block: blocks Schistosoma mansoni thioredoxin glutathione reductase; Q962Y6; purified TGR, DTNB reduction, TNB absorbance 405 nm; Potency, µM (series often up to 114 µM), for the others: top-dose activity change, negative = inhibition, usual class: inhibitors; 360,000 tested, 3% active; AID 485364; further: nearly all actives have a fitted effect of over 60% in size
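TGR 20 nM + NADPH 100 uM (dispensed conc.), cpd preinc 15 min RT; start with NADPH (500 uM addition) then DTNB (15 mM addition). Kinetic TNB absorbance, 405 nm filter. Four-parameter Hill fit across titration.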
Giardia growth: Giardia lamblia growth inhibition; 1,500 tested, 5% active; Giardia lamblia trophozoite growth inhibition; Potency, µM (doses to about 57.5 µM), inactives show at the top dose activity change, negative = inhibition, most hits filed as inhibitors; shares compounds with Giardia FBPA inh-1;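 further: trophozoites exposed to compound for 48 h at 37 °C; nearly all actives have a fitted effect of over 70% in size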
Mammalian tox: mammalian cytotoxicity of Giardia aldolase inhibitor hits. Potency, µM (doses to about 57.5 µM), for inactives: at the top dose viability change, negative = toxicity, hits mostly inhibitors. mammalian cell viability counter-screen, qHTS. 1,500 tested, 4% active. shares compounds with Giardia FBPA inh-1;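 further: Chinese hamster ovary cells used as mammalian cytotoxicity surrogate; viability measured as cellular ATP by luminescence; compound exposure lasted 48 h before reading; nearly all actives have a fitted effect of over 60% in size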
Giardia FBPA inh-2: confirmation of Giardia fructose-bisphosphate aldolase inhibitors. shares compounds with Giardia FBPA inh-1. purified Giardia aldolase enzyme activity, qHTS. Potency, µM (highest dose often 57.5 µM), inactives show top-dose activity change, negative = inhibition, usual class: inhibitors. 1,500 tested, 5% active. AID 2787; further: nearly all actives have a fitted effect of over 45% in size
Rabbit FBPA inh: selectivity test for Giardia aldolase inhibitors: rabbit aldolase; shares compounds with Giardia FBPA inh-1; Rabbit muscle FBPA enzyme inhibition, selectivity counter-screen; Potency, µM (top dose mostly 57.5 µM), for the others: at the highest dose activity, negative = inhibition, hits mostly inhibitors; 1,500 tested, 4% active; further: nearly all actives have a fitted effect of over 60% in size
GAPDH coupling: counter-screen for Giardia aldolase inhibitors: GAPDH coupling enzyme; shares compounds with Giardia FBPA inh-1; Potency, µM (series often up to 57.5 µM), for the others: at the top dose activity change, negative = inhibition, hits mostly inhibitors; 1,500 tested, 6% active; GAPDH coupling enzyme counterscreen, biochemical, qHTS; further: nearly all actives have a fitted effect of over 55% in size
Starred values were filed as active, the others as inactive; ? = inconclusive; / = not tested or not shown; [ ] = dose if it differs, or a comment. An excerpt weighted towards active compounds, which were near 3.6% of everything screened. The call rests on the fitted dose curve; in most records, active means well fitted curve in the direction sought with a large enough effect; inconclusive means small, poorly fitted or top-dose-only effect, or another doubt; inactive means no such curve, though single readings can be large; an effect the other way counts as inactive or inconclusive. Unless noted, on the % scale 0 is the no-effect control and ±100 the full control effect; potency means the concentration at half of the fitted maximal effect.

SMILES | Giardia FBPA inh-1 | AmpC inh detg | AmpC inh no detg | Sm TGR block | Giardia growth | Mammalian tox | Giardia FBPA inh-2 | Rabbit FBPA inh | GAPDH coupling
O=C(Nc1ccc(N2CCOCC2)c2nonc12)C1CCCC1 | 0.5µM* | 2% | -7% | -6% | -24%[38.3 µM] | -4% | -17% | -5% | -24%
O=C(O)CCCCCN1C(=O)/C(=C\c2ccc(-c3ccc(Cl)cc3)o2)SC1=S | 16µM* | 1% | -22% | ? | 11%[10.4 µM] | 4% | -4% | 3% | 15%
C=CCn1c(O)c(/C=N/NC(=O)CCCC)c(=O)[nH]c1=S | 7.1µM* | 1% | -19% | 2% | -12%[10.4 µM] | 2% | 4% | -10% | -2%
O=C(NNC(=S)NCc1ccccc1)c1ccc2c(c1)OCO2 | 7% | ? | -12% | -6% | / | / | / | / | /
COc1ccccc1CNC(=O)c1ccc(Cn2c(SCc3ccccc3)nc3cccnc32)cc1 | / | -5% | / | 2% | / | / | / | / | /
O=C1COc2cc(S(=O)(=O)CCC(=O)N3CCN(c4cccc(Cl)c4)CC3)c(Cl)cc2N1 | / | 22% | / | -2% | / | / | / | / | /
O=[N+]([O-])c1ccc(S(=O)(=O)N2CCN(Cc3ccco3)CC2)cc1 | / | -5% | 0% | -28% | / | / | -5% | -8% | 5%
COc1ccc(-c2nnc(SCC(=O)Nc3c(C)cccc3C)nc2-c2ccc(OC)cc2)cc1 | / | -9% | / | -2% | / | / | / | / | /
Cc1cc(C)nc(NS(=O)(=O)c2ccc(NC(=O)c3ccccc3O)cc2)n1 | / | 0% | / | -11% | / | / | / | / | /
Cc1ccc(N2CC(C(=O)Nc3ccccc3OC(F)F)CC2=O)cc1 (stereo unspecified) | / | 6% | -3% | -2% | / | / | / | / | /
CCCCOc1ccc(C(=O)NCCS(=O)(=O)N2CCN(c3ccccc3OC)CC2)cc1 | / | 21% | / | 7% | / | / | / | / | /
Cc1cc(C)cc(NC(=O)CN2C(=O)c3ccccc3Sc3ncccc32)c1 | / | 18% | / | 6% | / | / | / | / | /
CC(=O)N(CCP(=O)(c1ccccc1)c1ccccc1)Cc1ccco1 | 6% | -1% | -1% | -33% | / | / | / | / | /
COc1ccc(OC)c(CNc2ncc(-c3cccc([N+](=O)[O-])c3)n2C)c1 | 28µM* | ? | -7% | -23% | ? | -3% | -6% | 1% | 4%
O=c1oc2ccccc2cc1-c1cn2cc(Cc3ccccc3F)sc2n1 | / | 27% | / | 3% | / | / | / | / | /
O=C(CSc1nnc2ccccn12)NNC(=O)c1cccc(Cl)c1 | / | / | -8% | / | / | / | / | / | /
COc1ccccc1OCc1nn[nH]n1 | 32µM* | ? | -23% | 0% | ? | 18% | -3% | 12% | -9%
CCn1c(CSc2n[nH]c(N)n2)nc2cc(C(=O)O)ccc21 | 16µM* | 5% | -24% | 4% | 21% | -4% | -10% | -5% | -1%
O=C(Nc1nccs1)c1cn2ccccc2n1 | 14µM* | 4% | -19% | 2% | ? | 20µM* | -7% | -3% | 1%
COc1ccc(CN(C)S(=O)(=O)c2nnc(NC(=O)c3ccc(C)cc3)s2)cc1OC | 25µM* | -12% | 1% | 2% | -14% | -5% | ? | ? | 20µM*
Nn1cnnc1N/N=C/c1ccc(Cl)cc1Cl | -30% | 0% | 4% | 4% | -10%[38.3 µM] | ? | 5.8µM* | 8.2µM* | 9.2µM*
Fc1ccc(-n2c(=S)[nH]c3cccnc32)cc1 | 18µM* | ? | -6% | 4% | 28% | -15% | -2% | 2% | 16%
CC(=O)Oc1ccc(/C=N/NC2=NS(=O)(=O)c3ccccc32)cc1 | 7.9µM* | ? | -23% | -14% | -26% | 1% | 10% | 1% | 12%
COc1ccc(/C=N/N=C2/NC(=O)CC(C(=O)O)S2)cc1 (stereo unspecified) | -10% | ? | -38% | -10% | / | / | / | / | /
O=c1c2c3c(sc2n(CCN2CCCCC2)c(=O)n1Cc1ccco1)CCCCC3 | 8% | 1% | 0% | 7% | / | / | / | / | /
SMILES | Giardia FBPA inh-1 | AmpC inh detg | AmpC inh no detg | Sm TGR block | Giardia growth | Mammalian tox | Giardia FBPA inh-2 | Rabbit FBPA inh | GAPDH coupling
CN(C)CCNC(C(=O)Nc1cccc(C(F)(F)F)c1)c1ccccc1 (stereo unspecified) | 18µM* | 4% | -4% | -17% | -8% | -8% | 1% | 1% | 6%
CCN(Cc1nc2ccccc2c(=O)[nH]1)Cc1nc2cc(OC)c(OC)cc2c(=O)[nH]1 | 5.6µM* | ? | 23% | -24% | -6%[38.3 µM] | -15% | ? | -21% | -23%
NC(=S)NN=C1C2CC3CC(C2)CC1C3 | 18µM* | ? | -13%[11.4 µM] | -7% | 11% | 6% | -2% | 15% | 6%
COc1ccc(NC(=S)NC(=O)c2cccnc2)cc1 | 7.9µM* | -8% | -20% | 22µM* | 22µM* | 5% | 6% | 4% | 4%
CCCN1CCN(S(=O)(=O)c2ccc3c(c2)CCC(=O)N3)CC1 | / | 1% | -9% | -29% | / | / | / | / | /
O=C(NNc1cccc(Cl)n1)Nc1ccccc1 | 0% | ? | -20% | -21% | / | / | / | / | /
CCN(CC)c1ccc(NC(=O)CCc2c(C)nc3ncnn3c2C)c(C)c1 | / | 2% | / | -19% | / | / | / | / | /
O=C(O)/C=C/C(=O)Nc1ccc(O)cc1 | ? | -5% | -18% | ? | 16%[38.3 µM] | ? | 5.2µM* | ? | 5.8µM*
COc1ccc(-c2nc3cnc(N(C)C)nc3n(C3CC3)c2=O)cc1 | 3% | / | / | / | / | / | / | / | /
O=[N+]([O-])c1ccccc1/C=C/CN1CCSCC1 | 16µM* | ? | -15% | ? | ? | 19% | -1% | 13% | -4%
N#Cc1c(N)sc(=S)c2c1CCCC2 | 18µM* | 0% | -45% | 28µM* | ? | 2% | -16% | -15% | -19%
COc1ccc(NC(=O)CN(C)C(=O)c2cccc(S(=O)(=O)Nc3ccc(F)cc3)c2)cc1 | / | -14% | -18% | -1% | / | / | / | / | /
COc1cc(/C=N/Nc2ccc([N+](=O)[O-])cc2S(=O)(=O)N2CCOCC2)cc(OC)c1OC | -12% | -8% | -20% | -17% | / | / | / | / | /
Nn1c(Cc2ccccc2F)n[nH]c1=S | 14µM* | 6% | -11% | -1% | -19% | -3% | -4% | 9% | 0%
COc1ccc(N(C)S(=O)(=O)c2cccc(C(=O)N3CCN(S(=O)(=O)c4ccc(C)cc4)CC3)c2)cc1 | / | 5% | 126% | -2% | / | / | / | / | /

From PubChem
